Data: PubChem BioAssay (NCI)
The panel holds about 83,000 compounds, 20% with a hit somewhere; the sample as a whole holds those more often.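 Growth was measured after 48 h exposure to one concentration of compound in 96-well plates. Values under 10 count as active.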 The source made the active and inactive calls.

What was measured:
Assay in all cases: NCI-60 one-dose screen, 48 h (100 = growth as untreated, 0 = no growth, -100 = all killed)
Settings in all cases: 10 µM
SR leukemia = system: SR leukemia
RPMI-8226 leukemia = system: RPMI-8226 leukemia
OVCAR-8 ovarian = system: OVCAR-8 ovarian
OVCAR-5 ovarian = system: OVCAR-5 ovarian
SK-OV-3 ovarian = system: SK-OV-3 ovarian
IGROV1 ovarian = system: IGROV1 ovarian
OVCAR-3 ovarian = system: OVCAR-3 ovarian
HS 578T breast = system: HS 578T breast
NCI/ADR-RES ovarian = system: NCI/ADR-RES ovarian
T-47D breast = system: T-47D breast
BT-549 breast = system: BT-549 breast
MDA-MB-435 melanoma = system: MDA-MB-435 melanoma
SW-620 colon = system: SW-620 colon
MCF7 breast = system: MCF7 breast
HCT-116 colon = system: HCT-116 colon
HCC-2998 colon = system: HCC-2998 colon
KM12 colon = system: KM12 colon
OVCAR-4 ovarian = system: OVCAR-4 ovarian

Measured: growth

NC(CSC(c1ccccc1)(c1ccccc1)c1cccc2ccccc12)C(=O)O (stereo not drawn)
inactive: SR leukemia 112% | RPMI-8226 leukemia 89.2% | OVCAR-8 ovarian 95.1% | OVCAR-5 ovarian 101% | SK-OV-3 ovarian 106% | IGROV1 ovarian 98.1% | OVCAR-3 ovarian 98.6% | HS 578T breast 92.5% | NCI/ADR-RES ovarian 97.6% | T-47D breast 103% | BT-549 breast 91.7% | MDA-MB-435 melanoma 90.9% | SW-620 colon 97.8% | MCF7 breast 105% | HCT-116 colon 85.7% | HCC-2998 colon 103% | KM12 colon 91.9%

Cc1cc(C)nc(NS(=O)(=O)c2ccc(Nc3nc4nc(NCc5ccccc5)nc(-c5ccc(O)cc5)c4c(=O)[nH]3)cc2)n1
inactive: SR leukemia 26.5% | RPMI-8226 leukemia 18.1% | OVCAR-8 ovarian 49.5% | OVCAR-5 ovarian 45.2% | SK-OV-3 ovarian 35.2% | OVCAR-3 ovarian 34.2% | HS 578T breast 35.6% | NCI/ADR-RES ovarian 20.3% | T-47D breast 25.1% | BT-549 breast 34% | MDA-MB-435 melanoma 32.1% | SW-620 colon 11.2% | MCF7 breast 16.1% | HCC-2998 colon 19.5% | KM12 colon 29.6%

CCOc1ccccc1/C=N/N1CCCCCC1
inactive: SR leukemia 89.3% | RPMI-8226 leukemia 110% | OVCAR-8 ovarian 103% | OVCAR-5 ovarian 107% | SK-OV-3 ovarian 95.9% | OVCAR-3 ovarian 97.1% | HS 578T breast 96% | NCI/ADR-RES ovarian 100% | T-47D breast 99.1% | BT-549 breast 103% | MDA-MB-435 melanoma 114% | SW-620 colon 96.1% | MCF7 breast 79.2% | HCT-116 colon 100% | HCC-2998 colon 93.5% | KM12 colon 106%

CSc1ccc(-c2cc(-c3ccc(NC(=O)CCCN4CCCC4)cc3)nc(-c3ccc(NC(=O)CCCN4CCCC4)cc3)c2)cc1
active: MCF7 breast -86.4%
inactive: SR leukemia 32.2% | RPMI-8226 leukemia 73.2% | OVCAR-8 ovarian 76.4% | OVCAR-5 ovarian 72.3% | SK-OV-3 ovarian 75.2% | OVCAR-3 ovarian 63.4% | HS 578T breast 55% | NCI/ADR-RES ovarian 95.5% | T-47D breast 102% | BT-549 breast 77.6% | MDA-MB-435 melanoma 79.7% | SW-620 colon 67.6% | HCT-116 colon 80.4% | HCC-2998 colon 86.3% | KM12 colon 24.6%

Nc1ccc(CC[C@H]2CCC/C=C/[C@@H]3C[C@H](O)C[C@H]3[C@H](O)/C=C/C(=O)O2)cc1
active: SR leukemia 1.1% | RPMI-8226 leukemia -4.05% | OVCAR-8 ovarian 2.58% | OVCAR-3 ovarian -13.4% | NCI/ADR-RES ovarian -0.671% | SW-620 colon -27.4% | MCF7 breast -44.7% | HCT-116 colon -73.7% | HCC-2998 colon -15.3%
inactive: OVCAR-4 ovarian 11.3% | SK-OV-3 ovarian 26.6% | IGROV1 ovarian 12% | HS 578T breast 39.6% | T-47D breast 10.2% | BT-549 breast 11.6% | MDA-MB-435 melanoma 11.4%

O=C(CCc1nnc2sc(-c3cc(O)c(O)c(O)c3)nn12)c1nc2ccccc2[nH]1
inactive: SR leukemia 49.6% | RPMI-8226 leukemia 87% | OVCAR-8 ovarian 94.7% | OVCAR-5 ovarian 117% | SK-OV-3 ovarian 104% | IGROV1 ovarian 109% | OVCAR-3 ovarian 119% | HS 578T breast 88.2% | NCI/ADR-RES ovarian 94.2% | T-47D breast 83.9% | BT-549 breast 107% | MDA-MB-435 melanoma 98.9% | SW-620 colon 116% | MCF7 breast 85.8% | HCT-116 colon 85.7% | HCC-2998 colon 111% | KM12 colon 105%

C[n+]1c2ccccc2nc2ccccc21
active: RPMI-8226 leukemia -17.2% | OVCAR-3 ovarian 4.06% | HS 578T breast -12.1% | NCI/ADR-RES ovarian 8.6% | T-47D breast 1.26% | MDA-MB-435 melanoma -40.9% | MCF7 breast -19.4% | HCT-116 colon -15.5%
inactive: SR leukemia 25.9% | OVCAR-8 ovarian 10.3% | OVCAR-5 ovarian 42.1% | SK-OV-3 ovarian 52% | IGROV1 ovarian 11% | SW-620 colon 11.2% | HCC-2998 colon 50.6% | KM12 colon 30.4%

CCN1CCN(CCC(=O)Nc2cccc(-n3cc(-c4ccncc4)c(-c4ccc(Cl)c(OC)c4)n3)c2)CC1
active: SR leukemia -12.3% | RPMI-8226 leukemia -38.8% | OVCAR-3 ovarian 7.41% | MDA-MB-435 melanoma -47% | HCT-116 colon 5.22%
inactive: OVCAR-8 ovarian 24.2% | OVCAR-4 ovarian 43.1% | SK-OV-3 ovarian 39.2% | IGROV1 ovarian 47.2% | HS 578T breast 13.1% | NCI/ADR-RES ovarian 15.2% | T-47D breast 38.8% | BT-549 breast 39.2% | SW-620 colon 10.3% | MCF7 breast 15.5% | HCC-2998 colon 43.8% | KM12 colon 15.7%

CC1CCCC(C(=O)O)C1C(=O)O (stereo not drawn)
inactive: SR leukemia 98.9% | RPMI-8226 leukemia 94.1% | OVCAR-8 ovarian 94.4% | OVCAR-5 ovarian 99.8% | SK-OV-3 ovarian 90.4% | IGROV1 ovarian 106% | OVCAR-3 ovarian 110% | HS 578T breast 95.4% | NCI/ADR-RES ovarian 102% | T-47D breast 90.9% | BT-549 breast 95.9% | MDA-MB-435 melanoma 102% | SW-620 colon 98.9% | MCF7 breast 103% | HCT-116 colon 99.5% | HCC-2998 colon 92.9% | KM12 colon 106%

O=C(Nc1ccc(NS(=O)(=O)c2ccc(F)cc2)cc1)C12CC3CC(CC(C3)C1)C2
inactive: SR leukemia 75.5% | RPMI-8226 leukemia 89.3% | OVCAR-8 ovarian 94.7% | OVCAR-4 ovarian 99% | SK-OV-3 ovarian 92.5% | IGROV1 ovarian 102% | OVCAR-3 ovarian 98.6% | HS 578T breast 94.4% | NCI/ADR-RES ovarian 85.5% | T-47D breast 76.2% | BT-549 breast 93.8% | MDA-MB-435 melanoma 95.9% | SW-620 colon 99.4% | MCF7 breast 78% | HCT-116 colon 97.8% | HCC-2998 colon 96.4%

O=C(O)c1cc([N+](=O)[O-])ccc1Oc1ccccc1
inactive: SR leukemia 91% | RPMI-8226 leukemia 97.8% | OVCAR-8 ovarian 97% | OVCAR-4 ovarian 104% | SK-OV-3 ovarian 106% | IGROV1 ovarian 114% | OVCAR-3 ovarian 105% | HS 578T breast 93.8% | NCI/ADR-RES ovarian 101% | T-47D breast 106% | BT-549 breast 92.7% | MDA-MB-435 melanoma 94.1% | SW-620 colon 96.1% | MCF7 breast 99.3% | HCT-116 colon 102% | HCC-2998 colon 105%

CN(C)CCCOc1cccc(NC2=C(Cl)C(=O)C(Nc3cccc(OCCCN(C)C)c3)=C(Cl)C2=O)c1
inactive: SK-OV-3 ovarian 98.2% | NCI/ADR-RES ovarian 74.7% | HCC-2998 colon 14% | KM12 colon 13.9%
active: SR leukemia -9.52% | RPMI-8226 leukemia -47.5% | OVCAR-8 ovarian -80.1% | OVCAR-5 ovarian -47.9% | IGROV1 ovarian -67.4% | OVCAR-3 ovarian -96% | HS 578T breast -2.49% | T-47D breast -44% | MDA-MB-435 melanoma -65.5% | SW-620 colon -61.2% | MCF7 breast -38.3% | HCT-116 colon -88.7%

CC(C)(C)c1ccc(S(=O)(=O)N[C@H]2CC[C@H]3[C@@H]4CCc5cc(OS(=O)(=O)O)ccc5[C@H]4CC[C@]23C)cc1
inactive: SR leukemia 20.7% | RPMI-8226 leukemia 34.1% | OVCAR-8 ovarian 52.1% | OVCAR-5 ovarian 87.3% | SK-OV-3 ovarian 82.1% | IGROV1 ovarian 41.4% | OVCAR-3 ovarian 34.1% | HS 578T breast 66.5% | NCI/ADR-RES ovarian 47.3% | T-47D breast 19.9% | BT-549 breast 47.5% | MDA-MB-435 melanoma 49.9% | SW-620 colon 56.6% | MCF7 breast 15.3% | HCT-116 colon 26.8% | HCC-2998 colon 73.2% | KM12 colon 40.9%

CC(=O)C1N=NCC1c1ccccc1 (stereo not drawn)
inactive: SR leukemia 111% | RPMI-8226 leukemia 110% | OVCAR-8 ovarian 111% | OVCAR-5 ovarian 98.9% | SK-OV-3 ovarian 103% | OVCAR-3 ovarian 110% | HS 578T breast 90% | NCI/ADR-RES ovarian 104% | T-47D breast 104% | BT-549 breast 105% | MDA-MB-435 melanoma 108% | SW-620 colon 101% | MCF7 breast 95.7% | HCT-116 colon 100% | HCC-2998 colon 102% | KM12 colon 102%

CC(=O)OC1CC2C(C)(C)CCC[C@]2(C)C2=C1C(O)=C(C(C)C)C(=O)C2=O (stereo partly drawn)
inactive: OVCAR-8 ovarian 13.4% | SK-OV-3 ovarian 19.3% | HS 578T breast 28.9%
active: SR leukemia 2.66% | RPMI-8226 leukemia 4.43% | OVCAR-5 ovarian -39.3% | OVCAR-3 ovarian -54% | NCI/ADR-RES ovarian 3.62% | T-47D breast 0.0935% | BT-549 breast -21.9% | MDA-MB-435 melanoma -37.9% | SW-620 colon -51% | HCT-116 colon -8.31% | HCC-2998 colon -76.1% | KM12 colon -77.7%

COc1ccc2c(c1)CC=C1[C@@H]2CC[C@]2(C)C(=O)/C(=N/O)C[C@@H]12
inactive: SR leukemia 74.6% | RPMI-8226 leukemia 83.8% | OVCAR-8 ovarian 102% | OVCAR-5 ovarian 86.1% | SK-OV-3 ovarian 116% | OVCAR-3 ovarian 106% | HS 578T breast 90.3% | NCI/ADR-RES ovarian 90.3% | T-47D breast 90.2% | BT-549 breast 88.8% | MDA-MB-435 melanoma 90.5% | SW-620 colon 78.4% | HCT-116 colon 61.9% | HCC-2998 colon 79.7% | KM12 colon 92.6%

CC(C)C1=C(O)C2=C(C(=O)C1=O)[C@@]1(C)CCCC(C)(C)[C@@H]1CC2
inactive: SR leukemia 48% | RPMI-8226 leukemia 55.2% | OVCAR-8 ovarian 70% | OVCAR-5 ovarian 108% | SK-OV-3 ovarian 95.5% | OVCAR-3 ovarian 61% | HS 578T breast 85% | NCI/ADR-RES ovarian 39.7% | T-47D breast 67.7% | BT-549 breast 106% | MDA-MB-435 melanoma 75.4% | SW-620 colon 55.4% | MCF7 breast 66.4% | HCC-2998 colon 53.8% | KM12 colon 52%

Cc1cc(Cl)ccc1Nc1nc(C(F)(F)F)ccc1C(=O)N/N=C/c1c(Cl)cccc1Cl
inactive: OVCAR-5 ovarian 24.8% | NCI/ADR-RES ovarian 11.9% | MDA-MB-435 melanoma 10.5% | HCC-2998 colon 19.5%
active: SR leukemia -26.6% | RPMI-8226 leukemia -15.1% | OVCAR-8 ovarian 9.98% | SK-OV-3 ovarian -12.9% | OVCAR-3 ovarian -2.74% | HS 578T breast -22.1% | T-47D breast -13.3% | BT-549 breast -15% | SW-620 colon 6.12% | MCF7 breast 7.7% | HCT-116 colon 1.5%

Nc1ccn(Cc2nnc(CCC(=O)c3nc4ccccc4[nH]3)o2)c(=O)n1
inactive: SR leukemia 14.9% | RPMI-8226 leukemia 73.1% | OVCAR-8 ovarian 88.5% | OVCAR-5 ovarian 98% | SK-OV-3 ovarian 98.7% | OVCAR-3 ovarian 102% | HS 578T breast 81.3% | NCI/ADR-RES ovarian 86.1% | T-47D breast 71.6% | BT-549 breast 74.5% | MDA-MB-435 melanoma 91.9% | SW-620 colon 83.5% | MCF7 breast 35.7% | HCT-116 colon 63.8% | KM12 colon 84.4%
